Results taken from PubChem BioAssay (EPA / NIEHS).
Several values for one entry are separate records, joined by “and”; a condition that tells them apart may be missing. Equal entries are not always repeated. Inconclusive results are not listed. Where a structure was tested more than once in an assay, its records may differ in their call. Activity calls are given as the source filed them. Rule for the calls, unless noted: active = hit-call score of the fitted dose curve at least 0.9, where 1 is the maximum; inconclusive = response in the unintended direction; inactive = score below 0.9.

Key:
[1] = TOX21_p53_BLA_p2_viability: Viability Assessment in the Tox21 HCT-116 p53 Agonism Beta-lactamase Assay, Phase 2 (AID 2283591);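 note: compound exposure lasted 16 h at 37 °C; actives lower the ATP signal meaning cytotoxicity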
In short: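 Cytotoxicity readout: CellTiter-Glo ATP luminescence, 30 min at room temperature, after the beta-lactamase read. Cells were HCT116 exposed 16 h at 37C to compounds pin-transferred at 217-fold dilution from DMSO stocks.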

[2] = molecular target: Cellular tumor antigen p53 (Homo sapiens) (UniProt P04637); experiment: TOX21_p53_BLA_p2_ratio: Tox21 HCT-116 p53 Agonism Beta-lactamase Assay, Ratio, Phase 2 (AID 2283592)
Chain of Cellular tumor antigen p53 (Homo sapiens) (P04637 whole entry, looked up): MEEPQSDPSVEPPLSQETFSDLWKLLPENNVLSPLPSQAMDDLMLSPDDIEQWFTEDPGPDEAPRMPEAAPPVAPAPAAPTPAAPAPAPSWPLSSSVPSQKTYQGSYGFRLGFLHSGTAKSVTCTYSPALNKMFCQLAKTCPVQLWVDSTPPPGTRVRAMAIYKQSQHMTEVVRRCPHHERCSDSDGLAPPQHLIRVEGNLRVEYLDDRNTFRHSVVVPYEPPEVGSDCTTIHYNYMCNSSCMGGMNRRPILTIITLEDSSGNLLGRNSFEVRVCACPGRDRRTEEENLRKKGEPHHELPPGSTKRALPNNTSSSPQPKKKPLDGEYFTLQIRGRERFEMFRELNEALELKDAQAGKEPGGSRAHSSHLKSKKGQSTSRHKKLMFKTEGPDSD
In short: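 Plated HCT116 p53-bla cells (4000/well) received compound after 5 h, then 16 h at 37C/5% CO2. CCF4-AM added, 2 h RT. Ratio of 460 to 530 nm emission taken as the p53 reporter signal.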

[3] = TOX21_p53_BLA_p3_viability: Viability Assessment in the Tox21 HCT-116 p53 Agonism Beta-lactamase Assay, Phase 3 (AID 2283593);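 note: cells exposed to compound for 16 h before reading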
In short: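 Cellular ATP was quantified by CellTiter-Glo luminescence, read after 30 min at room temperature. Beforehand, HCT116 cells (4000/well) received compound 5 h post-seeding, 217-fold diluted from DMSO, then incubated 16 h at 37C.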

[4] = TOX21_p53_BLA_p4_viability: Viability Assessment in the Tox21 HCT-116 p53 Agonism Beta-lactamase Assay, Phase 4 (AID 2283597);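 note: hits lower the luminescence signal meaning cytotoxicity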
In short: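 Readout: ATP luminescence (CellTiter-Glo), measured 30 min after reagent addition at RT. The reagent followed a 2 h CCF4-AM incubation, and the cells had been exposed to compound for 16 h at 37C.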

[5] = molecular target: Cellular tumor antigen p53 (Homo sapiens) (UniProt P04637); experiment: TOX21_p53_BLA_p5_ratio: Tox21 HCT-116 p53 Agonism Beta-lactamase Assay, Ratio, Phase 5 (AID 2283599)
In short: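 Beta-lactamase reporter ratio (blue 460 nm over green 530 nm, 405 nm excitation) after 2 h CCF4-AM loading, in HCT-116 cells exposed 16 h at 37 C to compounds pinned at 217-fold dilution. Increases relative to DMSO baseline scored.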

[6] = TOX21_p53_BLA_p5_viability: Viability Assessment in the Tox21 HCT-116 p53 Agonism Beta-lactamase Assay, Phase 5 (AID 2283600)
In short: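 Workflow: seed 4000 cells per well, wait 5 h, add compounds (DMSO, 217-fold dilution), incubate 16 h, load CCF4-AM 2 h, add CellTiter-Glo, read luminescence after 30 min.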

[7] = molecular target: Cellular tumor antigen p53 (Homo sapiens) (UniProt P04637); experiment: TOX21_p53_BLA_p4_ratio: Tox21 HCT-116 p53 Agonism Beta-lactamase Assay, Ratio, Phase 4 (AID 2283601)
In short: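 Signal is the blue/green (460nm/530nm) ratio of cleaved versus uncleaved CCF4-AM substrate, read after 2 h substrate loading. Cells were HCT116 carrying the p53-responsive beta-lactamase reporter, dosed 16 h at 37C, 5% CO2; CellTiter-Glo measured in parallel.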

[8] = molecular target: CCAAT/enhancer-binding protein beta (Homo sapiens) (UniProt P17676); experiment: ATG_C_EBP_CIS: Attagene CIS-FACTORIAL HepG2 Assay for human CCAAT/Enhancer Binding Protein (C/EBP) beta (AID 2282927; active = hit-call score of the fitted dose curve at least 0.9, where 1 is the maximum; inactive = score below 0.9); settings: HepG2 Attagene cis-factorial transcription factor reporter; actives raise or lower the signal
Chain of CCAAT/enhancer-binding protein beta (Homo sapiens) (P17676 whole entry, looked up): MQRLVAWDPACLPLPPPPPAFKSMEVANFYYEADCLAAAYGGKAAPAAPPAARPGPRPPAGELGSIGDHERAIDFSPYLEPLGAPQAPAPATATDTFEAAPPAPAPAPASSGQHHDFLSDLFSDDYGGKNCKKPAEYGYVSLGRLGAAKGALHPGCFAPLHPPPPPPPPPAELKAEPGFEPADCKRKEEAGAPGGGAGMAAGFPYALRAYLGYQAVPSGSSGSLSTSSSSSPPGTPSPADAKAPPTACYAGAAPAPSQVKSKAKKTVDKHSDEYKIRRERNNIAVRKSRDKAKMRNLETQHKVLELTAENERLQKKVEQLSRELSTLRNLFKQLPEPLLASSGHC
In short: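 Changes in reporter mRNA, rather than exogenous chimeric receptor activity, reflect native C/EBP signalling in transfected HepG2 cells dosed for 24 h; transcripts are detected by RT-PCR and capillary electrophoresis.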

[9] = ATG_CMV_CIS: Attagene CIS-FACTORIAL HepG2 Assay for human CMV (Internal Marker) (AID 2282928; active = hit-call score of the fitted dose curve at least 0.9, where 1 is the maximum; inactive = score below 0.9;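 note: endpoint acts as a background internal control marker rather than a target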); settings: HepG2 CMV promoter reporter, transcription factor profiling; actives raise or lower the signal
In short: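 Fluorescence intensity of RT-PCR-derived reporter fragments, resolved by capillary electrophoresis, gives the signal. HepG2 liver cells bearing transfected cis-element reporters were treated 24 h; activity in either direction was fit relative to DMSO-treated controls.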

[10] = ATG_AP_2_CIS: Attagene CIS-FACTORIAL HepG2 Assay for human Activator Protein 2 (AP-2) (AID 2282932; active = hit-call score of the fitted dose curve at least 0.9, where 1 is the maximum; inactive = score below 0.9); settings: HepG2 AP-2 cis-reporter, Attagene transcription factor profiling; actives raise or lower the signal
In short: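 Endogenous transcription factor activity is reported through transfected multiplex reporter constructs in HepG2, after 24 h of compound exposure. Transcripts were quantified by RT-PCR and capillary electrophoresis of fluorescent fragments. Bidirectional fit against DMSO.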

[11] = ATG_BRE_CIS: Attagene CIS-FACTORIAL HepG2 Assay for human Bone Morphogenetic Protein (BMP) Response Element (BRE) (AID 2282933; active = hit-call score of the fitted dose curve at least 0.9, where 1 is the maximum; inactive = score below 0.9); settings: HepG2 BMP response element reporter, Attagene transcription factor profiling; actives raise or lower the signal
In short: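 Multiplexed cis-reporter assay, HepG2, 24 h exposure. mRNA from reporter units quantified via RT-PCR/CE; DMSO baseline; bidirectional curve fit.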

[12] = molecular target: Transcription factor E2F1 (Homo sapiens) (UniProt Q01094); experiment: ATG_E2F_CIS: Attagene CIS-FACTORIAL HepG2 Assay for human E2F Transcription Factor 1 (AID 2282935; active = hit-call score of the fitted dose curve at least 0.9, where 1 is the maximum; inactive = score below 0.9); settings: HepG2 Attagene cis-reporter, E2F reporter RNA transcripts; actives raise or lower the signal
Chain of Transcription factor E2F1 (Homo sapiens) (Q01094 whole entry, looked up): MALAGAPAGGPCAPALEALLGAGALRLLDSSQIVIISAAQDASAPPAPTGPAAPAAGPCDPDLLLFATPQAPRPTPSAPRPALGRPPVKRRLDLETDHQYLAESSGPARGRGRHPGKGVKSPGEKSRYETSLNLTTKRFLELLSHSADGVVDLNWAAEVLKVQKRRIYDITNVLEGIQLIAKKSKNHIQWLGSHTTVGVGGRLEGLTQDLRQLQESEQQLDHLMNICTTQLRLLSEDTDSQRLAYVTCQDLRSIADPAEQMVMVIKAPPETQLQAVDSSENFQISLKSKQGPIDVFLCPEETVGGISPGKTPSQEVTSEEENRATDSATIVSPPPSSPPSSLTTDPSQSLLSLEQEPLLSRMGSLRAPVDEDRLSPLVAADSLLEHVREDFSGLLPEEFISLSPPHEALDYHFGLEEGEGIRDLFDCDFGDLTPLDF
In short: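 Gain or loss of reporter transcript, fitted against DMSO, reflects E2F1-driven transcription. Transiently transfected HepG2 dosed 24 h before RNA isolation. Quantified by fluorescent RT-PCR products separated by capillary electrophoresis.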

[13] = ATG_E_Box_CIS: Attagene CIS-FACTORIAL HepG2 Assay for human Enhancer Box (E-box) (AID 2282936; active = hit-call score of the fitted dose curve at least 0.9, where 1 is the maximum; inactive = score below 0.9); settings: HepG2 E-box cis-reporter transcription, actives raise or lower the signal
In short: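 E-box-driven reporter transcripts measured in transiently transfected HepG2 after 24 h exposure: RNA reverse-transcribed, PCR-amplified, fluorescently labelled, digested and resolved by capillary electrophoresis. Gain or loss relative to DMSO.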

[14] = ATG_M_61_CIS: Attagene CIS-FACTORIAL HepG2 Assay for M61 Transcription Factor (Internal Marker) (AID 2282937; active = hit-call score of the fitted dose curve at least 0.9, where 1 is the maximum; inactive = score below 0.9); settings: HepG2 Attagene CIS-FACTORIAL M61 internal marker reporter; actives raise or lower the signal
In short: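 HepG2 cells transiently transfected with cis-element-driven multiple reporter transcription units, dosed for 24 h. Reporter mRNA measured by RT-PCR, 6-FAM primer-extension labelling, HpaI digestion and capillary electrophoresis; bidirectional fit versus DMSO baseline.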

[15] = ATG_EGR_CIS: Attagene CIS-FACTORIAL HepG2 Assay for human Early Growth Response 1 (EGR1) (AID 2282938; active = hit-call score of the fitted dose curve at least 0.9, where 1 is the maximum; inactive = score below 0.9); settings: HepG2 Attagene CIS-FACTORIAL EGR reporter mRNA; actives raise or lower the signal
In short: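 HepG2 cells transiently transfected with cis-promoter-driven multiplexed reporter transcription units; reporter mRNA measured 24 h after compound dosing by RT-PCR, 6-FAM primer extension, HpaI digestion and capillary electrophoresis. Bidirectional fit versus DMSO baseline.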

[16] = ATG_Ets_CIS: Attagene CIS-FACTORIAL HepG2 Assay for human Erythroblast Transformation Specific (ETS) (AID 2282941; active = hit-call score of the fitted dose curve at least 0.9, where 1 is the maximum; inactive = score below 0.9); settings: HepG2 ETS cis-reporter transcription, actives raise or lower the signal
In short: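 Multiplexed reporter transcript profiling: HepG2, 24 h treatment, total RNA to cDNA, PCR, 6-FAM labelling, HpaI cut, capillary electrophoresis. Gain- or loss-of-signal fitted against DMSO.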

[17] = molecular target: Hepatocyte nuclear factor 3-beta (Homo sapiens) (UniProt Q9Y261); experiment: ATG_FoxA2_CIS: Attagene CIS-FACTORIAL HepG2 Assay for human Forkhead box A2 (FOXA2) (AID 2282942; active = hit-call score of the fitted dose curve at least 0.9, where 1 is the maximum; inactive = score below 0.9); settings: HepG2 cis-reporter transcription factor activity, 24 h; actives raise or lower the signal
Chain of Hepatocyte nuclear factor 3-beta (Homo sapiens) (Q9Y261 whole entry, looked up): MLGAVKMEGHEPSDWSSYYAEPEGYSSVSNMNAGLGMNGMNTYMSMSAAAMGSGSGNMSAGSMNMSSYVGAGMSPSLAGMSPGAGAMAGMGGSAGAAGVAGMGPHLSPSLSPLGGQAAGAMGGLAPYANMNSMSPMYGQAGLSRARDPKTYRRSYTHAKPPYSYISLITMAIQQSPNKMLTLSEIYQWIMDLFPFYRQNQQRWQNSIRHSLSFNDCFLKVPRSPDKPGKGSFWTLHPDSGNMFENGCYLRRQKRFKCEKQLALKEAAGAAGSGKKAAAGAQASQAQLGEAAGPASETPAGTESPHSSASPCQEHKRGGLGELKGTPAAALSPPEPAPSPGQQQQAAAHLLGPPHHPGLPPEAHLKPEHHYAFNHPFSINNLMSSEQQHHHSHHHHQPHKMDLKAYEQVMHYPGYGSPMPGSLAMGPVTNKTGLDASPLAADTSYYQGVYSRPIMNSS
In short: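 HepG2 cells transiently transfected with multiple cis-regulated reporter transcription units, dosed for 24 h. Reporter mRNA measured by RT-PCR, 6-FAM labelling, HpaI digestion and capillary electrophoresis; bidirectional fitting against DMSO baseline.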

[18] = ATG_FoxO_CIS: Attagene CIS-FACTORIAL HepG2 Assay for human Forkhead box O (FoxO) (AID 2282943; active = hit-call score of the fitted dose curve at least 0.9, where 1 is the maximum; inactive = score below 0.9); settings: HepG2 Attagene cis-reporter, FoxO element, mRNA; actives raise or lower the signal
In short: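 Human hepatoma HepG2 cells carry transiently introduced reporter transcription units controlled by cis promoter elements. Chemical treatment lasted 24 h, and mRNA signal was compared with DMSO.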

[19] = molecular target: Cellular tumor antigen p53 (Homo sapiens) (UniProt P04637); experiment: TOX21_p53_BLA_p3_ratio: Tox21 HCT-116 p53 Agonism Beta-lactamase Assay, Ratio, Phase 3 (AID 2283596)
In short: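 Cells were seeded at 4000/well, rested 5 h at 37C, then dosed with DMSO compound solutions (217-fold dilution) for 16 h. CCF4-AM substrate was loaded for 2 h at room temperature, and the 460/530 nm emission ratio was fitted for gain of signal versus DMSO.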

[20] = molecular target: Estrogen receptor (Homo sapiens) (UniProt P03372); experiment: NVS_NR_hER: NovaScreen (NVS) Nuclear Receptor Binding Assay for human Estrogen Receptor (ER) (AID 2283348)
Chain of Estrogen receptor (Homo sapiens) (P03372 whole entry, looked up): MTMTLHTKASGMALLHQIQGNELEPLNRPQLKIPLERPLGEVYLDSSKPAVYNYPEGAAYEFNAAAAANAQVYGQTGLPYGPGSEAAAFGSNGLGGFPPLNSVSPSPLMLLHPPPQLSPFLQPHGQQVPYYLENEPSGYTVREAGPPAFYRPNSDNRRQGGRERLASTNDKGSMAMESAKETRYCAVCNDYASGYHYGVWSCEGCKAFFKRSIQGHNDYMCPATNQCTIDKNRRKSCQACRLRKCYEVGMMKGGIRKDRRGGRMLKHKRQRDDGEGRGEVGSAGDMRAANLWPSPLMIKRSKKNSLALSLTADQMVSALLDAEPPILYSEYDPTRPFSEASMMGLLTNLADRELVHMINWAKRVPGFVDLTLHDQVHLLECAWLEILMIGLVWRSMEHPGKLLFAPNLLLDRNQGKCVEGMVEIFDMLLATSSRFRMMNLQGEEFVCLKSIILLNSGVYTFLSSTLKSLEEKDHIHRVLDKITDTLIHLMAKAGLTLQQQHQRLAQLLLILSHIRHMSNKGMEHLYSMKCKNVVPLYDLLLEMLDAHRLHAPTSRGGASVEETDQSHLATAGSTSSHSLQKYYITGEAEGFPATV
In short: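 Cell-free MCF7-derived ER preparation, specific radioligand displaced by test compound, read by scintillation counting 18 h post-dosing. Duplicate single-point 25 uM screen, then concentration-response confirmation; DMSO baseline.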

Measured: AC50

CC(C)C1OCCN1CCOC(=O)NCCCCCCNC(=O)OCCN1CCOC1C(C)C (stereo not given)
inactive: [1] | [2] | [3] | [4] | [5] | [6] | [7]

O=C(CC(C(=O)OC1CCCCC1)S(=O)(=O)O)OC1CCCCC1 (stereo not given)
not listed: [4] | [20]
inactive: all other assays above

c1ccc2c(c1)Oc1ccccc1S2
active: [13] 57.3 µM
not listed: [6] | [19] | [20]
inactive: all other assays above

CC(C)CC(=O)CC(C)CC(C)C (stereo not given)
not listed: [20]
inactive: all other assays above

O=C(Oc1ccccc1)c1ccccc1
inactive: [8] | [9] | [10] | [11] | [12] | [13] | [14] | [15] | [16] | [17] | [18]

Nc1nc(N)c2nc(-c3ccccc3)c(N)nc2n1
active: [1] 85.6 µM | [2] 32.3 µM and 16.7 µM | [19] 33.5 µM | [5] 17.5 µM and 38.9 µM and 28 µM | [7] 26.9 µM and 21.1 µM and 29.1 µM
inactive: [20] | [1] | [2] | [3] | [19] | [4] | [6]

CC(C)(C)C(=O)C(=O)O
inactive: [20] | [2] | [5] | [6] | [7]

c1ccc(CNc2ncnc3nc[nH]c23)cc1
not listed: [2] | [5] | [7] | [19] | [20]
inactive: all other assays above

CCCCCCCCCCCCCCCCCC[N+](C)(C)C
inactive: [9] | [11] | [12] | [14] | [15]
active: [8] 41.1 µM | [10] 38.6 µM | [13] 6.9 µM | [16] 16.7 µM | [17] 45.4 µM | [18] 42 µM | [1] 46.2 µM | [2] 73.2 µM | [3] 46.2 µM | [19] 72.7 µM | [4] 65.7 µM | [6] 62.8 µM | [7] 75.3 µM

O=[N+]([O-])c1cc[n+]([O-])cc1
inactive: [20] | [1] | [2] | [3] | [4] | [5] | [6] | [7]

COc1cc(CNC(=O)CCCC/C=C/C(C)C)ccc1O
inactive: [1] | [2] | [3] | [19] | [4] | [5] | [6] | [7]

COc1ccc2ccccc2c1
inactive: [8] | [9] | [10] | [11] | [12] | [13] | [14] | [15] | [16] | [17] | [18]

NC(N)=Nc1nc(CSCCC(N)=NS(N)(=O)=O)cs1
not listed: [20]
inactive: all other assays above

CC(=O)CC(=O)OC(C)(C)C
inactive: [20] | [1] | [2] | [3] | [19] | [4] | [5] | [7]

O=[N+]([O-])c1ccc(ON=Cc2cc(Br)c(O)c(Br)c2)c([N+](=O)[O-])c1
inactive: [20] | [1] | [4] | [6]
active: [2] 79 µM | [3] 34.4 µM | [19] 8.26 µM | [5] 13.8 µM | [7] 75.9 µM
